Assay results reported in the supplement of paper PMC10849652.
The full data set covers some 7,900 targets. This sample favours those with a hit. About 0.6% of all pairs of compound and target were hits.

Columns and labels:
Assay in all cases: log2 fold change, soluble protein after heating vs DMSO (PISA); higher = thermal stabilisation; K562 cells, 10 uM, 30 min; active = over 0.2 and 3.5 SD of the protein, either way, in both replicates (recomputed)
[1] = compound: CC[C@@H]1C(=O)N(C)c2cnc(Nc3ccc(C(=O)NC4CCN(C)CC4)cc3OC)nc2N1C1CCCC1
Procedure, shortened: (§1)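 K562 cells at 2×10^6 cells/mL were treated for 30 min with 10 μM compound, and aliquots were heated for 3 min over 48°C-58°C before pooling. Extraction used PBS with 0.5% NP-40 at 4°C, and soluble protein was the supernatant after 21,000xg for 90 min, measured by TMTpro 16plex LC-MS/MS with channel sums equalised. Thermal stability values, relative to control samples and from duplicates, are log2 fold changes.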

[2] = compound: CC[C@@H]1C(=O)N(C)c2cnc(Nc3ccc(C(=O)N[C@H]4CC[C@H](N5CCN(CC6CC6)CC5)CC4)cc3OC)nc2N1C(C)C [volasertib]
Procedure, shortened: as §1

[3] = compound: CC[C@H](C)N1C=C(C2=C(C=C(C=C21)C3=CN=C(C=C3)N4CCNCC4)C(=O)NCC5=C(C=C(NC5=O)C)C)C
Procedure, shortened: as §1

[4] = compound: CC[C@H](C)[C@@H](C(=O)N[C@@H]([C@@H](C)O)C(=O)N[C@@H](CC(C)C)C(=O)[C@]1(CO1)C)NC(=O)[C@H]([C@@H](C)CC)N(C)C(=O)C [epoxomicin]
Procedure, shortened: as §1

[5] = compound: CCn1c(C(=O)N(C2CC2)C2CC2)cc2c3c(ncn3C)c(Nc3cc(C)n(C)n3)nc21
Procedure, shortened: as §1

[6] = compound: CCn1cc(-c2ccnc3[nH]c(-c4cccc(CN(C)C)c4)cc23)c(-c2ccc(NC(=O)N(C)C)cc2)n1
Procedure, shortened: as §1

[7] = compound: CN(C)CC(=O)Nc1ccc2[nH]c(=O)c3ccccc3c2c1
Procedure, shortened: as §1

[8] = compound: CN(CCOC1=CC=C(C=C1)C[C@H]2C(=O)NC(=O)S2)C3=CC=CC=N3 (racemic) [rosiglitazone]
Procedure, shortened: as §1

[9] = compound: CN1C2=C(C3=C1C(=O)N(N=C3)CC4=CC(=CC=C4)N)SC(=C2)S(=O)C
Procedure, shortened: as §1

[10] = compound: CN1CCC(CNc2ccc3ncc(-c4cccc(OC(F)(F)F)c4)n3n2)CC1
Procedure, shortened: as §1

[11] = compound: CN1CCN(CCOc2cc(OC3CCOCC3)c3c(Nc4c(Cl)ccc5c4OCO5)ncnc3c2)CC1 [saracatinib]
Procedure, shortened: as §1

[12] = compound: CN1CCN(c2nc(C3=C(c4c[nH]c5ccccc45)C(=O)NC3=O)c3ccccc3n2)CC1 [sotrastaurin]
Procedure, shortened: as §1

[13] = compound: CN1CC[C@H](c2c(O)cc(O)c3c(=O)cc(-c4ccccc4Cl)oc23)[C@H](O)C1 [alvocidib]
Procedure, shortened: as §1

[14] = compound: CN1CCc2c(c3ccccc3n2Cc2ccc(C(=O)NO)cc2)C1 [Tubastatin A]
Procedure, shortened: as §1

[15] = compound: CNC(=O)C1=CC=CC=C1NC2=NC(=NC=C2Cl)NC3=C(C=C(C=C3)N4CCOCC4)OC
Procedure, shortened: as §1

[16] = compound: CNC(=O)c1ccc(Nc2ncc(C(F)(F)F)c(NCc3nccnc3N(C)S(C)(=O)=O)n2)cc1 [defactinib]
Procedure, shortened: as §1

[17] = compound: CNCc1ccc(-c2[nH]c3cc(F)cc4c3c2CCNC4=O)cc1 [rucaparib]
Procedure, shortened: as §1

[18] = compound: CNc1nc(-c2ccc3c(N)n[nH]c3c2)cc(N2C[C@@H](C(=O)NC3CCCCC3)CC[C@H]2C)n1
Procedure, shortened: as §1

[19] = compound: COC(=O)N[C@@H](C)CNc1nccc(-c2cn(C(C)C)nc2-c2cc(Cl)cc(NS(C)(=O)=O)c2F)n1 [encorafenib]
Procedure, shortened: as §1

[20] = compound: COC(=O)[C@H](CCSC)NC(=O)C1=C(C=C(C=C1)NC[C@H](CS)N)C2=CC=CC=C2
Procedure, shortened: as §1

Measured: log2 fold change

NFX1 (UniProt Q12986)
inactive: [1] 0.029 | [2] 0.15 | [3] -0.001 | [4] -0.144 | [5] 0.029 | [6] 0.232 | [7] -0.216 | [8] 0.138 | [9] 0.128 | [10] 0.197 | [11] -0.246 | [12] -0.09 | [13] 0.08 | [14] -0.001 | [15] 0.014 | [16] 0.009 | [17] 0.269 | [18] -0.237 | [19] -0.01 | [20] 0

NANS (UniProt Q9NR45)
Chain of UniProt Q9NR45 (Q9NR45 whole entry, looked up): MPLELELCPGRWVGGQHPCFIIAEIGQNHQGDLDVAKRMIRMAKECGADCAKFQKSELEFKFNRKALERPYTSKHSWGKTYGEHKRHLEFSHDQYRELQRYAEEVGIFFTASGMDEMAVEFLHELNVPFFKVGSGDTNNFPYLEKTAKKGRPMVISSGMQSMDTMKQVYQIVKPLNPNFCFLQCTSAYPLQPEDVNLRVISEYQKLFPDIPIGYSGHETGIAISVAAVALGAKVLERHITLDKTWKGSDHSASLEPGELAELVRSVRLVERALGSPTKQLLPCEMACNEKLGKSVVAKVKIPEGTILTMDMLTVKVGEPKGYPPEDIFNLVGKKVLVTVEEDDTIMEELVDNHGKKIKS
active: [9] -0.434
inactive: [1] 0.015 | [2] -0.013 | [3] 0.032 | [4] 0.016 | [5] 0.04 | [6] -0.041 | [7] 0.009 | [8] 0.032 | [10] 0.034 | [11] 0.022 | [12] -0.058 | [13] -0.091 | [14] -0.026 | [15] 0.034 | [16] -0.033 | [17] -0.084 | [18] 0.051 | [19] 0.004 | [20] -0.015

NFYC (UniProt Q13952)
inactive: [1] 0.012 | [2] 0.015 | [3] -0.021 | [4] -0.001 | [5] 0.006 | [6] -0.015 | [7] 0.041 | [8] 0.059 | [9] -0.063 | [10] 0 | [11] 0.011 | [12] 0.012 | [13] 0.054 | [14] -0.021 | [15] -0.022 | [16] -0.022 | [17] -0.041 | [18] -0.019 | [19] 0.005 | [20] 0.005

NDUFA9 (UniProt Q16795)
inactive: [1] -0.082 | [3] 0.073 | [4] 0.03 | [5] -0.029 | [6] -0.053 | [7] 0.035 | [8] 0.064 | [9] -0.017 | [11] -0.003 | [12] -0.008 | [13] -0.022 | [14] -0.013 | [15] -0.034 | [16] -0.011 | [17] -0.038 | [18] 0.036 | [19] 0.048 | [20] -0.004
active: [2] -0.26 | [10] -0.367

NUP85 (UniProt Q9BW27)
Chain of UniProt Q9BW27 (Q9BW27 whole entry, looked up): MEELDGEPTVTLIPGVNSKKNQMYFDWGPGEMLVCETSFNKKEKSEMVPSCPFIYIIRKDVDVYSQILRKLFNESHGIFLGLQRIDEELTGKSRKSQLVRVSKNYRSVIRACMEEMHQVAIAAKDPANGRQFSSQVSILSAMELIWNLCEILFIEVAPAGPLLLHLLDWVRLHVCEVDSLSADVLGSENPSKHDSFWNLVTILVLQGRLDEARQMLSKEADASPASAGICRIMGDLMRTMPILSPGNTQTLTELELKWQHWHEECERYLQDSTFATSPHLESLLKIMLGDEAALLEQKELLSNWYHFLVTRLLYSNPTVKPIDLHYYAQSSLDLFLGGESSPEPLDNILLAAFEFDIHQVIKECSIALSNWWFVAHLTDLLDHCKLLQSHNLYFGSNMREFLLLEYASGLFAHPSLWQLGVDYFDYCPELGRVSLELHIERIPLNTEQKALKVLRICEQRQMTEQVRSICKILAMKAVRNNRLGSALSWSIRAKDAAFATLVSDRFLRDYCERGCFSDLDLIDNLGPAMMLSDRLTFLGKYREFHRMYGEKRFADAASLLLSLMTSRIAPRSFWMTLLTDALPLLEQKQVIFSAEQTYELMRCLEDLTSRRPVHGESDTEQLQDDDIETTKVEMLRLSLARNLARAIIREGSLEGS
inactive: [1] -0.158 | [3] -0.008 | [4] 0.022 | [5] -0.024 | [6] -0.01 | [7] -0.004 | [8] 0.019 | [9] -0.038 | [10] -0.045 | [11] 0.027 | [12] -0.026 | [13] -0.023 | [14] -0.001 | [15] -0.021 | [16] -0.097 | [17] -0.047 | [18] -0.034 | [19] 0.025 | [20] 0.003
active: [2] -0.561

PAFAH1B3 (UniProt Q15102)
Chain of UniProt Q15102 (Q15102 whole entry, looked up): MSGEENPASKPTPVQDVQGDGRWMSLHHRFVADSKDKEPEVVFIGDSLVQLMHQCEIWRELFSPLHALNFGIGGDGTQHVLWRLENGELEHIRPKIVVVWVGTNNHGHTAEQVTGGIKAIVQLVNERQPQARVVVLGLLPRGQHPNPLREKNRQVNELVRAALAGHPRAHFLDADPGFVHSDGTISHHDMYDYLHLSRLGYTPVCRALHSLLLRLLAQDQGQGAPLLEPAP
inactive: [1] -0.017 | [2] 0.011 | [3] 0.042 | [4] 0.063 | [5] -0.102 | [6] -0.098 | [7] 0.069 | [8] 0.021 | [9] -0.012 | [10] 0.001 | [11] -0.109 | [12] -0.034 | [13] -0.082 | [14] 0.026 | [15] 0.001 | [16] 0.021 | [17] 0.049 | [18] 0.002 | [19] -0.006 | [20] -0.071

NELFA (UniProt Q9H3P2)
Chain of UniProt Q9H3P2 (Q9H3P2 whole entry, looked up): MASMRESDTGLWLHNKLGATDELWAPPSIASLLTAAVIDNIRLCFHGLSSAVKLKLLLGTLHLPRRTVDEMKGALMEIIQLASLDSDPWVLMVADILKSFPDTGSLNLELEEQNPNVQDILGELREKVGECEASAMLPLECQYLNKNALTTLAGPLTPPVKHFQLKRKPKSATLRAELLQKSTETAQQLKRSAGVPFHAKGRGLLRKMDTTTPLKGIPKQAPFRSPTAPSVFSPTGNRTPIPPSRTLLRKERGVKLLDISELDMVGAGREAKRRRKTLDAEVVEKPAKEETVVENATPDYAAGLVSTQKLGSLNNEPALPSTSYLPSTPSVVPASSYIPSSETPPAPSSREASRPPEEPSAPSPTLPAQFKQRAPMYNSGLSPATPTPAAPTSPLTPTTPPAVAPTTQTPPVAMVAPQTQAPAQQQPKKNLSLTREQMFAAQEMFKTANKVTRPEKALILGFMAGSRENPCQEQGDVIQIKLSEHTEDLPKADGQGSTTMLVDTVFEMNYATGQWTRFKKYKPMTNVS
inactive: [1] -0.4 | [3] 0.341 | [4] 0.053 | [5] -0.105 | [6] -0.139 | [7] 0.16 | [8] 0.048 | [9] -0.051 | [10] 0.006 | [11] 0.004 | [12] -0.023 | [13] -0.193 | [14] 0.216 | [15] 0.078 | [16] -0.094 | [17] 0.261 | [18] -0.014 | [19] -0.039 | [20] -0.213
active: [2] -0.868

OTULIN (UniProt Q96BN8)
inactive: [1] 0.045 | [2] -0.331 | [3] 0.074 | [4] 0.037 | [5] -0.093 | [6] -0.084 | [7] 0.054 | [8] 0.051 | [9] 0.015 | [10] -0.226 | [11] -0.029 | [12] -0.044 | [13] 0.046 | [14] 0.019 | [15] -0.009 | [16] -0.029 | [17] 0.02 | [18] -0.053 | [19] -0.012 | [20] -0.012

NARS2 (UniProt Q96I59)
inactive: [1] -0.021 | [2] -0.043 | [3] 0.045 | [4] 0.048 | [5] 0.034 | [6] -0.055 | [7] 0.001 | [8] 0.026 | [9] -0.034 | [10] -0.182 | [11] -0.004 | [12] 0.03 | [13] -0.039 | [14] -0.127 | [15] -0.056 | [16] 0.001 | [17] -0.021 | [18] -0.006 | [19] 0.008 | [20] -0.008

NUP210 (UniProt Q8TEM1)
Chain of UniProt Q8TEM1 (Q8TEM1 whole entry, looked up): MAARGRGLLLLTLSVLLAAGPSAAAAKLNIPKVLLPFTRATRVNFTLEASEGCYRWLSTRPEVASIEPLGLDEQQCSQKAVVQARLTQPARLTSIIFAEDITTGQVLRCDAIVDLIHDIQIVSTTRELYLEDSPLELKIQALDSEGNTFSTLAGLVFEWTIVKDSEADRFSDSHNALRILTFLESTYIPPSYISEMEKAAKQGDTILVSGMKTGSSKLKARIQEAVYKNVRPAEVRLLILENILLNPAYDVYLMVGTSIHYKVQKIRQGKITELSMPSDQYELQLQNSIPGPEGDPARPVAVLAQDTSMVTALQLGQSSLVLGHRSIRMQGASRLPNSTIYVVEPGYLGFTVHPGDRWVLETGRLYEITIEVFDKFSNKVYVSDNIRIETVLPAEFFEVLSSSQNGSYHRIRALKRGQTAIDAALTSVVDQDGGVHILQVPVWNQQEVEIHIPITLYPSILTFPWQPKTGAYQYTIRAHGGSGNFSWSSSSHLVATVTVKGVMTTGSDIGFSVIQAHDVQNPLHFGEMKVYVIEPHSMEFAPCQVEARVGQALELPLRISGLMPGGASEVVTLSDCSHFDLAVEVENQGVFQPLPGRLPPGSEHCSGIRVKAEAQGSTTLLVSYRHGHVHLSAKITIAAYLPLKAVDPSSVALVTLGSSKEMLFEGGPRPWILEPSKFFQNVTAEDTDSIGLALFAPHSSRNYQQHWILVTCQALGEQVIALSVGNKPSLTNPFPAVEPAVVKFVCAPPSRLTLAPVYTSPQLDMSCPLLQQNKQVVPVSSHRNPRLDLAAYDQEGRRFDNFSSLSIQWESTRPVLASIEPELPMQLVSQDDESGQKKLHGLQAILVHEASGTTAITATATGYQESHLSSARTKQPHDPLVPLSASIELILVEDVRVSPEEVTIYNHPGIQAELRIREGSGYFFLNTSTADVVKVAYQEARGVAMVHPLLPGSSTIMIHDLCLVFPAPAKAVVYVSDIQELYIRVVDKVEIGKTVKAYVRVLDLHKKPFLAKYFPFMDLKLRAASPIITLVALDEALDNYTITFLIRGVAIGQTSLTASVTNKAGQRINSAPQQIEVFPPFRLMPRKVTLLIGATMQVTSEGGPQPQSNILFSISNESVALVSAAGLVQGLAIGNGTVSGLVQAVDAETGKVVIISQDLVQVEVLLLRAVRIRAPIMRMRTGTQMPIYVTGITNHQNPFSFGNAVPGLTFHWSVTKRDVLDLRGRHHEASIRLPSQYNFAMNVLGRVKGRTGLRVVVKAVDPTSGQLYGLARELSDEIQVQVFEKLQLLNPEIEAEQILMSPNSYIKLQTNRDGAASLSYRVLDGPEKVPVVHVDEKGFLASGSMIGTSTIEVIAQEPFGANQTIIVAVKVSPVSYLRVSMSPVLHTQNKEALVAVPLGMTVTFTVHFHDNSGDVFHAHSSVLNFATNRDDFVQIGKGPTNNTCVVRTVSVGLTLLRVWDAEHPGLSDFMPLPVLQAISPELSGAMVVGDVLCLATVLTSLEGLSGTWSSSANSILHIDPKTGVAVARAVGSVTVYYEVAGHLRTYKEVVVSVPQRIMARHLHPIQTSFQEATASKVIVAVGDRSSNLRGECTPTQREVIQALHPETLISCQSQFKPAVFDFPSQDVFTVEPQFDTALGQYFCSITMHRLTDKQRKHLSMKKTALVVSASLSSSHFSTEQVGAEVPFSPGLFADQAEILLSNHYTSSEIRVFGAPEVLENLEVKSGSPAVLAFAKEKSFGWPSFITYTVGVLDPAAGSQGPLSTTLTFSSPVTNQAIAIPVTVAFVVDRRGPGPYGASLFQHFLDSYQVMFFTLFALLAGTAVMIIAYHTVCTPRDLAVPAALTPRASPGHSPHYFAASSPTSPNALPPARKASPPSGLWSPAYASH
inactive: [1] -0.001 | [2] -0.12 | [3] 0 | [4] 0.03 | [5] 0.002 | [6] -0.053 | [7] 0.03 | [8] 0.03 | [9] -0.026 | [11] 0.017 | [12] -0.019 | [13] -0.04 | [14] -0.003 | [15] -0.147 | [16] -0.021 | [17] -0.039 | [18] -0.07 | [19] 0.027 | [20] -0.035
active: [10] -0.348

OTUD4 (UniProt Q01804)
inactive: [1] 0.078 | [2] -0.067 | [3] 0.009 | [4] -0.085 | [5] -0.016 | [6] 0.098 | [7] 0.011 | [8] -0.013 | [9] 0.041 | [10] 0.075 | [11] -0.031 | [12] -0.017 | [13] 0.036 | [14] -0.018 | [15] -0.014 | [16] 0.054 | [17] 0.136 | [18] 0.019 | [19] 0.036 | [20] 0.001

NUDT1 (UniProt P36639)
active: [1] 0.971 | [2] 1.35
inactive: [3] -0.012 | [4] -0.039 | [5] -0.113 | [6] -0.19 | [7] 0.06 | [8] 0.054 | [9] -0.088 | [10] 0.157 | [11] 0.068 | [12] 0.043 | [13] -0.038 | [14] 0.193 | [15] 0.05 | [16] 0.019 | [17] 0.416 | [18] 0.196 | [19] -0.03 | [20] -0.074

NDUFB8 (UniProt O95169)
Chain of UniProt O95169 (O95169 whole entry, looked up): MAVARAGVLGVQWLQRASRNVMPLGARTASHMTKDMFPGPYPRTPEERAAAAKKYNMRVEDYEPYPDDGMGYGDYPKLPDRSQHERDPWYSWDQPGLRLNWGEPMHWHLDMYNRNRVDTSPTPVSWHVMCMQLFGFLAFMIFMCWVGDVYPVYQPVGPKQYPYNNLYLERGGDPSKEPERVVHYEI
inactive: [1] 0.008 | [2] -0.016 | [3] -0.036 | [4] 0.074 | [5] 0.041 | [6] 0.055 | [7] 0.016 | [8] 0.025 | [9] 0 | [10] 0.097 | [11] -0.064 | [12] 0.071 | [13] -0.077 | [14] -0.016 | [15] 0.002 | [16] -0.037 | [17] 0.003 | [18] -0.073 | [19] 0.016 | [20] -0.048

NUMB (UniProt P49757)
Chain of UniProt P49757 (P49757 whole entry, looked up): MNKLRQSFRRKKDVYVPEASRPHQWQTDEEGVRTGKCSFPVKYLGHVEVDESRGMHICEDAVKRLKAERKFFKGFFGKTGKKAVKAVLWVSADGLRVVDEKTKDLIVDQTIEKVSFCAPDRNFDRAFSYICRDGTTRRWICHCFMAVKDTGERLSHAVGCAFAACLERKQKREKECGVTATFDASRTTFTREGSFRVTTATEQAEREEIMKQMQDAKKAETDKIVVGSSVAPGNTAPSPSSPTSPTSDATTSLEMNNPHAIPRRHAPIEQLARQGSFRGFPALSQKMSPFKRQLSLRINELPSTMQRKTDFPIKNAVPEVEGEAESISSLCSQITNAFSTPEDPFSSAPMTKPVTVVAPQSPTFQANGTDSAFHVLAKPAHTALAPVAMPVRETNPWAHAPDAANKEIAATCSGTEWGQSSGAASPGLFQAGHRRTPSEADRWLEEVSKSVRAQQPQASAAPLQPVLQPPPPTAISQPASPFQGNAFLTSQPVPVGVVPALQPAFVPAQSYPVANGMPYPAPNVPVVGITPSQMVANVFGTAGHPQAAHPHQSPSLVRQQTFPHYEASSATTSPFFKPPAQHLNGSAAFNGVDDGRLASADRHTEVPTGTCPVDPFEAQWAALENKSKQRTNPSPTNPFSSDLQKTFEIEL
inactive: [1] -0.017 | [2] 0.057 | [3] 0.02 | [4] -0.013 | [5] 0.009 | [6] -0.045 | [7] -0.024 | [8] 0.053 | [9] -0.007 | [10] -0.202 | [11] 0.033 | [13] -0.095 | [14] -0.014 | [15] -0.027 | [16] -0.044 | [17] 0.01 | [18] 0.065 | [19] 0.081 | [20] 0
active: [12] -0.266

NAPG (UniProt Q99747)
Chain of UniProt Q99747 (Q99747 whole entry, looked up): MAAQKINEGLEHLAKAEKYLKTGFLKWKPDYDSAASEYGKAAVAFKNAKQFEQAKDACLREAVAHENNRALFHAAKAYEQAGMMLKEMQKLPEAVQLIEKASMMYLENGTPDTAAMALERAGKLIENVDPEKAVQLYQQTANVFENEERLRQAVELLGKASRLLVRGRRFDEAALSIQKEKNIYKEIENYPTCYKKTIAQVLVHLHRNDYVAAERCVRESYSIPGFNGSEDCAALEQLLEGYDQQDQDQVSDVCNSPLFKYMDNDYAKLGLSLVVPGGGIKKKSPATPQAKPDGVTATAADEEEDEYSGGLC
active: [2] -0.462
inactive: [1] -0.118 | [3] 0.072 | [4] 0.069 | [5] -0.05 | [6] -0.076 | [7] 0.048 | [8] 0.088 | [9] 0 | [10] -0.028 | [11] -0.028 | [12] -0.075 | [13] -0.137 | [14] 0.048 | [15] 0.031 | [16] -0.159 | [17] 0.044 | [18] 0.053 | [19] 0.052 | [20] -0.028
